Measurements from PubChem BioAssay (NCI).
Several values for one entry are separate records, joined by “and”; a condition that tells them apart may be missing. Equal entries are not always repeated. Compounds without any hit were thinned out: in the full panel of roughly 83,000, 20% have a hit.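 Cells were grown in 96-well plates and exposed to the test compound at a single concentration for 48 hours; results are reported as percent growth, with values below 10 considered active.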 Activity calls are given as the source filed them.

Columns and labels:
Assay in all cases: NCI-60 one-dose screen, 48 h (100 = growth as untreated, 0 = no growth, -100 = all killed)
Details in all cases: 10 µM unless noted
[1] = tested on: NCI-H23 lung
[2] = tested on: NCI-H226 lung
[3] = tested on: NCI-H322M lung
[4] = tested on: HOP-62 NSCLC
[5] = tested on: NCI-H460 lung
[6] = tested on: HOP-92 NSCLC
[7] = tested on: NCI-H522 lung
[8] = tested on: A549/ATCC NSCLC
[9] = tested on: 786-0 renal
[10] = tested on: COLO 205 colon
[11] = tested on: DU-145 prostate
[12] = tested on: K-562 leukemia
[13] = tested on: MALME-3M melanoma
[14] = tested on: MDA-MB-231 breast
[15] = tested on: RXF 393 renal
[16] = tested on: SF-268 CNS
[17] = tested on: SF-295 CNS
[18] = tested on: SF-539 CNS
[19] = tested on: UACC-257 melanoma
[20] = tested on: M14 melanoma

| Compound | growth [1] | growth [2] | growth [3] | growth [4] | growth [5] | growth [6] | growth [7] | growth [8] | growth [9] | growth [10] | growth [11] | growth [12] | growth [13] | growth [14] | growth [15] | growth [16] | growth [17] | growth [18] | growth [19] | growth [20] |
| --- | --- | --- | --- | --- | --- | --- | --- | --- | --- | --- | --- | --- | --- | --- | --- | --- | --- | --- | --- | --- |
| COc1ccc2c(c1)c(C(=O)c1nc(-c3cn(C)c4ccccc34)no1)cn2C | 94.6% (inactive) | 83% (inactive) | 86.5% (inactive) | 92.5% (inactive) | 101% (inactive) | 110% (inactive) | 69.6% (inactive) | 90.7% (inactive) | 107% (inactive) | 97.7% (inactive) | 111% (inactive) | 72% (inactive) | 83.4% (inactive) | 104% (inactive) | 100% (inactive) | 103% (inactive) | 90% (inactive) | 97.2% (inactive) | 89% (inactive) | 104% (inactive) |
| COc1ccc(/C=N/NC(=O)CN2CCN(c3cc4c(cc3F)c(=O)c(C(=O)O)cn4C3CC3)CC2)cc1O | 103% (inactive) | 112% (inactive) | 102% (inactive) | 98.9% (inactive) | 105% (inactive) | 91.8% (inactive) | 80.8% (inactive) | 99.5% (inactive) | 101% (inactive) | 112% (inactive) | 102% (inactive) | 86.2% (inactive) | 109% (inactive) | 92.8% (inactive) | 103% (inactive) | 87.7% (inactive) | 104% (inactive) | 101% (inactive) | 89.5% (inactive) | 101% (inactive) |
| COc1ccc2c(c1)c(-c1nc(-c3c[nH]c4c(Cl)nccc34)cs1)cn2C | 73.9% (inactive) | 37.2% (inactive) | 91.3% (inactive) | 92.6% (inactive) | 31.1% (inactive) | 76.1% (inactive) | 86.6% (inactive) | 84.7% (inactive) | 124% (inactive) | 93.9% (inactive) | 90% (inactive) | 90.8% (inactive) | 117% (inactive) | 52.2% (inactive) | 83.2% (inactive) | 111% (inactive) | 97.2% (inactive) | 89.7% (inactive) | 100% (inactive) | 90.8% (inactive) |
| Clc1ccc2c(c1)N(c1ncnc3ccc(-c4cnc5[nH]ccc5c4)cc13)CC2 | 40.6% (inactive) | 40.9% (inactive) | 41.3% (inactive) | 13.8% (inactive) | 16.5% (inactive) | 14.8% (inactive) | 30.6% (inactive) | 21.4% (inactive) | 24.5% (inactive) | 45.1% (inactive) | 27.6% (inactive) | 5.53% (active) | 7.46% (active) | 35.6% (inactive) | 4.78% (active) | 39.8% (inactive) | 19.7% (inactive) | 27.5% (inactive) | 34.4% (inactive) | 8.89% (active) |
| CN(C)c1ccc2nc3ccc(=O)cc-3sc2c1 | 11.1% (inactive) and 22% (inactive) | 71.8% (inactive) | 49.7% (inactive) and 70% (inactive) | 35.5% (inactive) and 60.7% (inactive) | 19% (inactive) and 34.1% (inactive) | 49% (inactive) and 61% (inactive) | -10.8% (active) and 41.5% (inactive) | 1.33% (active) and 35.9% (inactive) | 57.1% (inactive) and 43.7% (inactive) | -10.2% (active) and 5.66% (active) | 35.7% (inactive) and 51.2% (inactive) | 20.4% (inactive) and 23% (inactive) | 1.88% (active) and 22.1% (inactive) | 30.4% (inactive) and 43% (inactive) | 52.2% (inactive) and 82% (inactive) | 52.9% (inactive) and 63% (inactive) | 6.09% (active) and -15.3% (active) | 10.3% (inactive) and 1.75% (active) | -21.8% (active) and 24.8% (inactive) | 9.73% (active) and 7.61% (active) |
| COc1cc(CNC(=O)CCCC/C=C/C(C)C)ccc1O | 101% (inactive) | 94.2% (inactive) and 92.4% (inactive) | 124% (inactive) and 88.7% (inactive) | 89% (inactive) and 104% (inactive) | 106% (inactive) and 114% (inactive) | 84.4% (inactive) | 83.1% (inactive) and 75.5% (inactive) | 106% (inactive) and 115% (inactive) | 107% (inactive) and 101% (inactive) | 101% (inactive) and 111% (inactive) | 112% (inactive) and 120% (inactive) | 84.1% (inactive) and 93.3% (inactive) | 154% (inactive) and 95.6% (inactive) | 85.1% (inactive) and 83.3% (inactive) | -46.1% (active) and 98.6% (inactive) | 84.9% (inactive) and 91.6% (inactive) | 128% (inactive) and 107% (inactive) | 95.6% (inactive) and 90.7% (inactive) | 119% (inactive) and 112% (inactive) | 117% (inactive) and 99.5% (inactive) |
| CCOC(=O)c1c(-c2ccc(OC)cc2)c(C#N)c2c(C#N)c(N)nn2c1N | 62.2% (inactive) | 61.5% (inactive) | 80.9% (inactive) | 35.8% (inactive) | 9.75% (active) | 15.4% (inactive) | -6.29% (active) | 36.4% (inactive) | 45.3% (inactive) | 18.6% (inactive) | 56.1% (inactive) | 5.64% (active) | 30.8% (inactive) | 28.4% (inactive) | 59.7% (inactive) | 40.2% (inactive) | 28.2% (inactive) | 25.1% (inactive) | 49.9% (inactive) | 34.2% (inactive) |
| COc1ccc(-c2[nH]c3ccccc3c2-c2ccc(OC)cc2)cc1 | 53% (inactive) | 112% (inactive) | 84.2% (inactive) | 51.9% (inactive) | 43.2% (inactive) | 42.6% (inactive) | 55.6% (inactive) | 75.7% (inactive) | 51.7% (inactive) | 75.3% (inactive) | -30.6% (active) | 3.69% (active) | 73.3% (inactive) | 52.6% (inactive) | 51.9% (inactive) | 61.4% (inactive) | 50.2% (inactive) | 45.3% (inactive) | 72% (inactive) | 34.9% (inactive) |
| COc1cc(-c2nn(-c3cccc(NC(=O)CCN4CCN(C)CC4)c3)cc2-c2ccncc2)ccc1Cl | 42.5% (inactive) | 67.7% (inactive) | 37.5% (inactive) | 24.6% (inactive) | 14.9% (inactive) | 22.7% (inactive) | -6.1% (active) | 30.7% (inactive) | 12.2% (inactive) | -31.6% (active) | 3.19% (active) | -10.4% (active) | 38% (inactive) | 39.9% (inactive) | 18.6% (inactive) | 31.5% (inactive) | -6.03% (active) | -19.6% (active) | 39.3% (inactive) | -41.6% (active) |
| COc1ccc(-c2ccc(-c3ccc(C(=N)N)cn3)o2)cc1Cl | 69.3% (inactive) | 81.4% (inactive) | 77.2% (inactive) | 67.5% (inactive) | 0.593% (active) | 36.4% (inactive) | 59.5% (inactive) | 21.2% (inactive) | -6.3% (active) | -72.6% (active) | 46.5% (inactive) | -40.3% (active) | 5.7% (active) | 4.25% (active) | 56.6% (inactive) | 46.5% (inactive) | 73.6% (inactive) | 33% (inactive) | 77.1% (inactive) | 31.8% (inactive) |
